Compound activity from PubChem BioAssay.
DT40 TDP1 no CPT = qHTS for Inhibitors of human tyrosyl-DNA phosphodiesterase 1 (TDP1): qHTS in cells in absence of CPT | DT40 Tdp1-/- hTDP1 cells, no CPT, ATP luminescence, 48 h | hit rate 15% among 420,000 | Potency, µM (highest dose often 46.2 µM), for the others: top-dose activity change, negative = growth inhibition, actives largely listed as inhibitors; further: potency means the concentration at half of the fitted maximal effect; nearly all actives have a fitted effect of over 55% in size
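Growth kinetics read by CellTiter-Glo luminescence after ≥48 hr at 37 °C. Cells: DT40 Tdp1-/- stably carrying human TDP1, 400 per well, compound exposure in the absence of CPT (DMSO vehicle).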
TDP1 cell CPT = qHTS for Inhibitors of human tyrosyl-DNA phosphodiesterase 1 (TDP1): qHTS in cells in presence of CPT; chicken DT40 Tdp1-/-;hTDP1 cells + 20 nM CPT, ATP luminescence, 48 h; Potency, µM (highest dose often 46.2 µM), for inactives: top-dose activity change, negative = growth inhibition, actives largely listed as inhibitors; AID 686979, 2013; hit rate 12% among 420,000; further: potency means the concentration at half of the fitted maximal effect; nearly all actives have a fitted effect of over 55% in size
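Cell growth measured by CellTiter-Glo luminescence after a minimum 48 h, 37 C compound exposure with 20 nM CPT in Tdp1-knockout DT40 cells stably expressing hTDP1, seeded 400/well; qHTS titration format.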
HT1080-NT tox = qHTS for induction of synthetic lethality in tumor cells producing 2HG: qHTS for the HT-1080-NT fibrosarcoma cell line | hit rate 1.6% among 360,000 | HT-1080-NT fibrosarcoma viability, CellTiter-Glo ATP luminescence, 48 h | Potency, µM (doses to about 46.1 µM), inactives show at the highest dose activity, negative = less viability, hits mostly cytotoxic;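 further: NT is the 2HG producing partner of a matched IDH1 knockdown line; potency means the concentration at half of the fitted maximal effect; 0% = DMSO-treated cells and -100% = media-only wells without cells; nearly all actives have a fitted effect of over 55% in size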
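750 cells/well, RPMI + 5% FBS; 2 h settle, compound pin-transfer, 48 h at 37 degrees C. CellTiter-Glo 10 min RT, luminescence. Normalized to DMSO and media-only wells.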
IL1B secr inh = qHTS for Inhibitors of Inflammasome Signaling: IL-1-beta AlphaLISA Primary Screen; THP-1 LPS/ATP IL-1B secretion, AlphaLISA, 16 h; hits give low values; activity change, % at 57.5 µM; hit rate 4.7% among 360,000; AID 743279, 2014; in the data active means activity change below about -50%; inconclusive means mostly about -30% to -49%
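THP-1 cells pretreated 1 hr with compounds (up to 57.5 uM final), then stimulated with LPS (250 ng/mL final) plus ATP (1.25 mM final); secreted IL-1B measured by AlphaLISA after 16 hr, decreased signal indicating inhibition.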
HT1080 IDH1KD tx = qHTS for induction of synthetic lethality in tumor cells producing 2HG: qHTS for the HT-1080-IDH1KD cell line | Potency, µM (titrated, usually from 46.1 µM), without a hit: at the top dose activity, negative = toxicity, usual class: cytotoxic | hit rate 2% among 360,000 | HT-1080 IDH1 knockdown viability, ATP luminescence, 48 h;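 further: potency means the concentration at half of the fitted maximal effect; 0% = DMSO wells and -100% = cell-free medium wells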
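Knockdown cells (IDH1KD HT-1080) received compounds 2 h after plating at 750 cells/well and were kept 48 h at 37 °C in 5% FBS RPMI. A CellTiter-Glo luminescence read gave % activity for curve fitting.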
* = called active by the depositor; i = inactive; ? = inconclusive; . = no result shown. A selection: hits, their analogues and other compounds. The true share with any hit is near 19%. Unless noted, the call rests on the fitted dose curve; in most records, active means well fitted curve in the direction sought with a large enough effect; inconclusive means small, poorly fitted or top-dose-only effect, or another doubt; inactive means no such curve, though single readings can be large; an effect the other way counts as inactive or inconclusive. Unless noted, on the % scale 0 is the no-effect control and ±100 the full control effect.

SMILES	DT40 TDP1 no CPT	TDP1 cell CPT	HT1080-NT tox	IL1B secr inh	HT1080 IDH1KD tx
Cc1ccc(Nc2c(-c3ccccn3)nc3cc(C)ccn23)cc1	2.9µM*	4.6µM*	5.8µM*	-100*	5.8µM*
COc1ccc(CNc2ccc3c(c2)ncn3-c2ccccc2OC)cc1	?	?	-9%	-91*	-18%
O=C(Nc1ccc(-c2nnc3n2CCCCC3)cc1)c1cc2ccccc2o1	?	?	0%	-199*	-6%
O=C(Nc1cccc(S(=O)(=O)N2CCOCC2)c1)c1ccc(Cl)c([N+](=O)[O-])c1	?	?	3%	-99*	-1%
Cc1nc2ccccn2c1C(=O)N=Nc1c(O)n(CCC(C)C)c2ccccc12	7.3µM*	7.3µM*	-2%	16	-2%
CCOC(=O)c1nc(Nc2ccc(C)cc2)c2ccccc2n1	13µM*	21µM*	-21%	?	-21%
Cc1cc(C(=O)N/N=C/c2cccn2C)n[nH]1	1%	-1%	20%	0	7%
CCc1cc(=O)n2[nH]c(-c3ccccc3)c(-c3ccccc3)c2n1	21µM*	?	?	34	?
CCc1ccc(OCC(=O)Nc2ccc(-c3cc4ccccc4oc3=O)c(OC)c2)cc1	7.3µM*	6.5µM*	?	7	?
COc1ccc(C2(N3CCN(c4cccc(C)c4C)CC3)C(=O)c3ccccc3C2=O)cc1	-3%	-1%	.	.	.
COc1ccc(-c2nc3c(-c4ccc(F)cc4)cnn3cc2C)cc1F	15µM*	23µM*	1%	4	-3%
O=C(c1ccc(C(F)(F)F)cc1)N1CCC(=O)N([C@H](COCc2ccc(C(F)(F)F)cc2)Cc2ccccc2)CC1	?	23µM*	?	0	?
COCCNC(=O)C1(C)CCN(Cc2ccc(C(C)C)cc2)C1 (stereo unspecified)	21µM*	?	22%	1	19%
Cc1ccc(Sc2ccc(N3CCC(C(=O)Nc4ccc(C)c(F)c4)CC3)nn2)cc1	?	-9%	.	.	.
COc1ccc(C(=O)N/N=C/c2ccc(OC)c(COc3ccc(F)cc3F)c2)cc1	18µM*	?	-1%	-6	-10%
CC(=O)Nc1ccc(CNc2nc(NC(C)C)nc3ccsc23)cc1	-24%	0%	-3%	-90*	-1%
COc1cccc(NC(=S)NCc2ccc(F)cc2)c1	1%	7%	2%	8	6%
O=[N+]([O-])c1ccc(Br)c(CN2CCN(c3ncc(Cc4ccccc4)cn3)CC2)c1	21µM*	?	-10%	60	-20%
O=C1Cc2c([nH]c3ccc(Br)cc23)-c2ccccc2N1	?	?	-24%	-97*	?
COc1cccc(N2CCN(C(=O)c3ccc(CS(=O)c4ccc(C)cc4)o3)CC2)c1 (stereo unspecified)	0.52µM*	0.58µM*	0.21µM*	31	0.29µM*
O=C(NC1(C(F)(F)F)C(=O)Nc2c1c(=O)[nH]c(=O)n2Cc1ccco1)C1CC1 (stereo unspecified)	-5%	-25%	17%	9	20%
CCc1ccc(N(C(=O)c2snc(C(N)=O)c2N)C(C(=O)NCC2CCCO2)c2ccco2)cc1 (stereo unspecified)	18µM*	23µM*	-1%	-24	0%
CC(Cc1cccs1)NC(=O)Nc1cccc(Cl)c1 (stereo unspecified)	?	?	-15%	-1	-10%
COc1cccc(Nc2nc3ccc(C)cc3nc2-n2nc(C)cc2C)c1	?	-28%	.	.	.
O=C(Nc1cccc(S(=O)(=O)N2CCCCC2)c1)c1cccs1	?	-16%	2%	i	2%
SMILES	DT40 TDP1 no CPT	TDP1 cell CPT	HT1080-NT tox	IL1B secr inh	HT1080 IDH1KD tx
CCNc1sc(C(=O)OCC)c(N)c1C#N	-7%	1%	1%	-14	4%
N#Cc1c(N2CCOCC2)nc(-c2ccco2)c2c1CCCC2	?	?	-5%	-78*	-5%
CN(CCO)c1nc2c(c(=O)n(Cc3ccc(Cl)cc3)c(=O)n2C)n1C	?	4%	-10%	-7	-17%
COCCNC(=O)c1ccc2c(c1)N(Cc1cc(C)ccc1C)C(=O)c1ccccc1S2=O (stereo unspecified)	15µM*	?	.	.	.
CC(=O)C(=Nc1ccccc1Cl)NNc1ccc(Cl)cc1	?	?	-3%	-25	-11%
O=C(Oc1ccc(-c2cnc3ccccc3n2)cc1)c1ccc(Cl)c([N+](=O)[O-])c1	?	-22%	12%	9	9%
Cc1ccc(NC(=O)c2cc(C)n(-c3ccccc3)c2C)cc1	?	?	?	-83*	?
CN(C)c1ccc(NC(=O)Nc2ccc3c(c2)nnn3C)cc1	-3%	3%	25%	-1	4%
CCN(CC(=O)Nc1c(F)cccc1F)C(=O)CSCC(=O)Nc1cccc(C)c1	-5%	-16%	9%	-5	5%
CCNC(=O)OCC12CC3CC(CC(C3)C1)C2	?	-19%	-4%	0	-3%
COc1ccc(Oc2nc3c(C)cccn3c(=O)c2/C=C(\C#N)C(N)=O)cc1	1.8µM*	?	?	23	?
COc1ccc(S(=O)(=O)N2CCOCC2)cc1NC(=O)c1sccc1C	?	?	15%	-10	2%
CC(C)c1ccccc1NC(=O)C(Cc1c[nH]c2ccccc12)NC(=O)OC(C)(C)C (stereo unspecified)	?	18µM*	.	.	.
CCC(C)(C)NC(=O)C(c1ccccn1)N(C(=O)c1csnn1)c1ccc(C)c(C)c1 (stereo unspecified)	0%	1%	-8%	5	-2%
CO/C(N)=C(\C#N)N=Cc1ccccc1Cl	0%	17%	12%	-8	0%
CCCCCn1nc(C)c(/C=N\NC(=O)c2cc(C)oc2C)c1C	-28%	-21%	?	32	-13%
O=C(NC(=S)NNC(=O)c1ccccc1O)c1ccccc1	29µM*	?	?	47	-25%
Cc1ccc(C)c(S(=O)(=O)NCCCN2CCOCC2)c1	13%	30%	8%	4	20%
O=C(c1cn(Cc2ccccc2)nc1-c1cccnc1)N1CCN(Cc2c(F)cccc2Cl)CC1	29µM*	?	2%	17	2%
O=S(=O)(Nc1ccc(C(O)(C(F)(F)F)C(F)(F)F)cc1)c1cccc2cccnc12	23µM*	16µM*	?	-12	?
Cc1ccc(-c2cc(C(=O)N/N=C/c3c[nH]c4ccccc34)n[nH]2)o1	?	?	-19%	-23	-5%
